Assay results: PubChem BioAssay (NCI)
Compounds without any hit were thinned out: in the full panel of roughly 83,000, 20% have a hit.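 A percent growth of 40 corresponds to 60% growth inhibition; 0 means no net growth; -100 means all cells died. Active threshold: below 10.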 The source made the active and inactive calls.

What was measured:
Experiment in all cases: NCI-60 one-dose screen, 48 h (100 = growth as untreated, 0 = no growth, -100 = all killed)
Details in all cases: 10 µM unless noted
T-47D breast = test system: T-47D breast
BT-549 breast = test system: BT-549 breast
MDA-MB-435 melanoma = test system: MDA-MB-435 melanoma
SW-620 colon = test system: SW-620 colon
MCF7 breast = test system: MCF7 breast
HCT-116 colon = test system: HCT-116 colon
KM12 colon = test system: KM12 colon
HCC-2998 colon = test system: HCC-2998 colon

Measured: growth

CC(C)CC1NC(=O)C(CCCN)NC(=O)C(C(C)C)NC(=O)C2CCCN2C(=O)C(Cc2ccccc2)NC(=O)C(CC(C)C)NC(=O)C(CCCN)NC(=O)C(C(C)C)NC(=O)C2CCCN2C(=O)C(Cc2ccccc2)NC1=O (stereo unspecified)
active: T-47D breast -37.2% | BT-549 breast -77.7% | MDA-MB-435 melanoma -83.6% | SW-620 colon -75.6% | MCF7 breast -61.5% | HCT-116 colon -92.2% | KM12 colon -75%

COc1cc(/C=C2\CN(C)CC3=C2Nc2nc(SC)[nH]c(=O)c2C3c2cc(OC)c(OC)c(OC)c2)cc(OC)c1OC (stereo unspecified)
active: MDA-MB-435 melanoma 2.77% | HCT-116 colon -46.3%
inactive: T-47D breast 85.4% | BT-549 breast 54.9% | SW-620 colon 11.7% | MCF7 breast 33.5% | KM12 colon 37.2%

Clc1ccc2nc(CI)c(CI)nc2c1
inactive: T-47D breast 85.3% | BT-549 breast 73.1% | MDA-MB-435 melanoma 23.8% | SW-620 colon 25.1% | MCF7 breast 22.4% | HCT-116 colon 11% | KM12 colon 101%

COc1ccc(CNC(=O)c2c(C)n([O-])c3ccc(OC)cc3[n+]2=O)cc1
inactive: T-47D breast 115% | BT-549 breast 83.5% | MDA-MB-435 melanoma 115% | SW-620 colon 107% | MCF7 breast 101% | HCT-116 colon 106% | KM12 colon 97.1%

CCCCCCCCCCN1CCC(N2CCCCC2)CC1
inactive: BT-549 breast 37.5%
active: T-47D breast -55.9% | MDA-MB-435 melanoma -25% | SW-620 colon -56.9% | MCF7 breast -60.8% | HCT-116 colon -65.2% | KM12 colon -6.35%

O=C(Oc1ccccc1)C(Br)C(Br)c1ccccc1 (stereo unspecified)
inactive: T-47D breast 94% | BT-549 breast 99.9% | MDA-MB-435 melanoma 94.5% | MCF7 breast 49.5% | HCT-116 colon 61.2% | KM12 colon 71.9%
active: SW-620 colon -77%

Oc1ccc(/C=N/Nc2nc3ccccc3s2)c(O)c1
inactive: T-47D breast 26.8% | BT-549 breast 43.8% | MDA-MB-435 melanoma 39.7% | SW-620 colon 41.9% | MCF7 breast 26.5% | HCT-116 colon 25.2% | KM12 colon 15.7%

NS(=O)(=O)c1cc(C2(O)NC(=O)c3ccccc32)ccc1Cl (stereo unspecified)
inactive: T-47D breast 109% | BT-549 breast 97.7% | MDA-MB-435 melanoma 101% | SW-620 colon 109% | MCF7 breast 102% | HCT-116 colon 98.9% | KM12 colon 111%

C[C@]12CCC(=O)C=C1CC[C@H]1[C@@H]3C[C@@H](O)[C@](O)(C(=O)CO)[C@@]3(C)C[C@H](O)[C@@]12F
inactive: T-47D breast 103% | BT-549 breast 99.4% | MDA-MB-435 melanoma 99.7% | SW-620 colon 95.5% | MCF7 breast 86.1% | HCT-116 colon 90.6% | KM12 colon 102%

O=C(CC(C(=O)c1ccccc1)N1CCN(Cc2ccccc2)CC1)c1ccccc1 (stereo unspecified)
inactive: T-47D breast 45.6% | BT-549 breast 101% | MDA-MB-435 melanoma 109% | SW-620 colon 11.8% | MCF7 breast 52.1% | HCT-116 colon 22.8% | KM12 colon 101%

CC[C@@H](C)/C=C(C)/C=C/C(O)=C1\C(=O)N[C@@H](Cc2ccc(OC(=O)[C@@](OC)(c3ccccc3)C(F)(F)F)cc2)C1=O
inactive: T-47D breast 113% | BT-549 breast 88.8% | MDA-MB-435 melanoma 101% | SW-620 colon 96.7% | MCF7 breast 99.8% | HCT-116 colon 91% | KM12 colon 91.1%

O=C1C=CC(=O)N1c1ccccn1
inactive: T-47D breast 106% | BT-549 breast 104% | MDA-MB-435 melanoma 116% | SW-620 colon 101% | MCF7 breast 100% | HCT-116 colon 96.8% | KM12 colon 107%

COc1ccc(NS(=O)(=O)N2CCCCC2)cc1
inactive: T-47D breast 95.3% | BT-549 breast 104% | MDA-MB-435 melanoma 116% | SW-620 colon 98% | MCF7 breast 108% | HCT-116 colon 103% | KM12 colon 110%

O=CNc1ccc2c(c1)Cc1cc([N+](=O)[O-])ccc1-2
inactive: T-47D breast 29.1% | BT-549 breast 16.5% | SW-620 colon 32.4% | MCF7 breast 16.3% | HCT-116 colon 11.7% | KM12 colon 13.9%
active: MDA-MB-435 melanoma -27.9%

O=C1C=CC(=O)N1c1ccccc1N1C(=O)C=CC1=O
inactive: T-47D breast 102% | BT-549 breast 104% | MDA-MB-435 melanoma 122% | SW-620 colon 57.9% | MCF7 breast 97.1% | HCT-116 colon 105% | KM12 colon 117%

Cc1[nH]cnc1/C=C1\SC(N2CCCCC2)=NC1=O
inactive: T-47D breast 104% | BT-549 breast 105% | MDA-MB-435 melanoma 108% | SW-620 colon 107% | MCF7 breast 108% | HCT-116 colon 106% | KM12 colon 114%

COc1ccc2c(c1)sc1nc(-c3ccc(N(C)C)cc3)cn12
inactive: T-47D breast 68.7% | BT-549 breast 99% | MDA-MB-435 melanoma 104% | SW-620 colon 104% | MCF7 breast 84% | HCT-116 colon 91.7% | KM12 colon 75.8%

COc1cc(-c2nc3sc4c(c3c(=O)[nH]2)CCCCCC4)cc(OC)c1OC
inactive: T-47D breast 32.8% | BT-549 breast 53.1% | SW-620 colon 30.3% | MCF7 breast 15% | HCT-116 colon 20.3% | KM12 colon 28.6%
active: MDA-MB-435 melanoma -18%

NC(=N\N=C/Cc1ccccc1)/C(N)=N\N=C\Cc1ccccc1
inactive: T-47D breast 91.7% | BT-549 breast 104% | MDA-MB-435 melanoma 107% | SW-620 colon 104% | MCF7 breast 101% | HCT-116 colon 108% | KM12 colon 104%

COc1cccc(/C=N/Nc2nc3ccccc3s2)c1OC
inactive: T-47D breast 67.5% | BT-549 breast 78.5% | MDA-MB-435 melanoma 91.5% | SW-620 colon 96.7% | MCF7 breast 63.2% | HCT-116 colon 42.5% | KM12 colon 70.5%

OC(c1cc(-c2cccc(Cl)c2)nc2ccccc12)C1CCCCN1 (stereo unspecified)
active: T-47D breast -71.6% | MDA-MB-435 melanoma -56.9% | SW-620 colon -66.6% | MCF7 breast -86.9% | HCT-116 colon -89.8% | KM12 colon -88.1%
inactive: BT-549 breast 67%

Cc1ccc(C(=O)Cc2ccccc2)c(O)c1
inactive: T-47D breast 95.8% | BT-549 breast 105% | MDA-MB-435 melanoma 115% | SW-620 colon 105% | MCF7 breast 99.9% | HCT-116 colon 108% | KM12 colon 110%

C[C@@H]1C[C@@H]([C@@H](CC2CC(=O)NC(=O)C2)OC(=O)CC(=O)c2ccccc2)C(=O)[C@@H](C)C1
inactive: BT-549 breast 14.6% | MDA-MB-435 melanoma 11.6% | SW-620 colon 15.1% | MCF7 breast 14.7% | KM12 colon 12%
active: T-47D breast -2.63% | HCT-116 colon 5.68%

COc1ccc(CNC(=O)c2c(C)n([O-])c3ccccc3[n+]2=O)cc1
inactive: T-47D breast 81.3% | BT-549 breast 76.8% | MDA-MB-435 melanoma 124% | SW-620 colon 108% | MCF7 breast 91% | HCT-116 colon 97.9% | KM12 colon 131%

O=C(Nc1ccc2c(c1)C(=O)c1ccccc1-2)c1ccccc1
inactive: T-47D breast 73.2% | BT-549 breast 104% | MDA-MB-435 melanoma 101% | SW-620 colon 55.4% | MCF7 breast 48% | KM12 colon 87.3%
active: HCT-116 colon -20.7%

Cc1sc2nc3c4ccccc4c(NCCCN(C)C)nn3c(=O)c2c1C
inactive: T-47D breast 85.2% | BT-549 breast 66.7% | MDA-MB-435 melanoma 24.8% | MCF7 breast 23.8% | HCT-116 colon 36.1% | KM12 colon 31.5%
active: SW-620 colon -43.7%

CC(NC(=O)Oc1cccc2ccccc12)c1ccccc1 (stereo unspecified)
inactive: T-47D breast 92.7% | BT-549 breast 106% | MDA-MB-435 melanoma 102% | SW-620 colon 98.6% | MCF7 breast 87.8% | HCT-116 colon 105% | KM12 colon 99.8%

Cc1ccc(-c2csc(N)n2)cc1
inactive: T-47D breast 92.9% | BT-549 breast 93% | MDA-MB-435 melanoma 106% | MCF7 breast 106% | HCT-116 colon 99.9% | HCC-2998 colon 98.7%

CNc1nc(NC2CCCC2)nc(Sc2ccc(OC)cc2)n1
active: BT-549 breast 7.66% [100 µM] | MDA-MB-435 melanoma 0.45% [100 µM] | HCT-116 colon 0.657% [100 µM] | KM12 colon 1.94% [100 µM]
inactive: T-47D breast 27.3% [100 µM] | SW-620 colon 21% [100 µM] | MCF7 breast 30.9% [100 µM]

O=C(/C=C/c1cccc(O)c1)c1cccc(-n2cc(-c3ccccc3)[nH]c2=O)c1
active: BT-549 breast 7.56% | MCF7 breast 6.52% | HCT-116 colon -67.7% | HCC-2998 colon -44.2% | KM12 colon -73.3%
inactive: T-47D breast 21.1% | MDA-MB-435 melanoma 33.8%

CCOC(CNCc1cc(C)c2[nH]c3ccccc3c2c1C)OCC
inactive: T-47D breast 84.9% | BT-549 breast 76.4% | MDA-MB-435 melanoma 92.3% | MCF7 breast 81.3% | HCT-116 colon 53.5% | HCC-2998 colon 45.1% | KM12 colon 94.4%
